Laboratory results reported in the supplement of paper PMC9262897, “Low-cost anti-mycobacterial drug discovery using engineered E. coli” (Nature Communications, 2022).
Where a name gives a salt, the structure may show the parent alone. ± gives the standard deviation of the averaged measurements.

Experiments:
Assay in all cases: growth (OD600 after 10 h); higher = more growth (less inhibition)
[1] = system: E. coli TESEC Alr+ wild-type control; settings: compound 0.1 mM; raw OD600 reference: median of DMSO wells 0.241, cell-free background 0.041
Protocol: (§1)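 TESEC Mtb Alr E. coli, or the Alr+ wild-type control, in 384-well plates with Prestwick library compounds at 0.1 mM and 1% DMSO, across arabinose induction levels of 1E3 to 1E7 nM. Growth is read as OD600 after 10 h at 37 °C in triplicate biological replicates.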

E. coli TESEC Mtb Alr [2] = settings: compound 0.1 mM
Protocol: as §1

E. coli TESEC Mtb Asd = settings: compound 0.1 mM
Protocol: (§2)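 TESEC E. coli strains in which the native enzyme is deleted and replaced by arabinose-inducible Mtb Asd, DapB, CysH or TrpD, each grown in its selective medium. Strains were screened against the Prestwick library at 0.1 mM and 1% DMSO in 384-well format at low and high arabinose induction. Growth is read as OD600 after 10 h in triplicate.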

E. coli TESEC Mtb DapB = settings: compound 0.1 mM
Protocol: as §2

[3] = system: E. coli TESEC Alr+ wild-type control; settings: compound 0.1 mM; raw OD600 reference: median of DMSO wells 0.49, cell-free background 0.052
Protocol: (§3)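 TESEC Mtb Alr E. coli (ΔaraC ΔtolC ΔentC Δalr ΔdadX, arabinose-inducible Mtb Alr) or the Alr+ wild-type control strain, grown in defined M9-fructose medium without D-alanine in 96-well plates with Prestwick library compounds at 0.1 mM and 1% DMSO. Low Alr induction is 0.1 µM arabinose and high induction is 10 mM arabinose.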

E. coli TESEC Mtb Alr [4] = settings: compound 0.1 mM; remark: listed apart in the source
Protocol: as §3

[5] = arabinose 1000 nM, raw OD600 reference: median of DMSO wells 0.294, cell-free background 0.041
[6] = arabinose 10000 nM, raw OD600 reference: median of DMSO wells 0.264, cell-free background 0.041
[7] = arabinose 100000 nM, raw OD600 reference: median of DMSO wells 0.201, cell-free background 0.041
[8] = arabinose 1000000 nM, raw OD600 reference: median of DMSO wells 0.193, cell-free background 0.041
[9] = arabinose 10000000 nM, raw OD600 reference: median of DMSO wells 0.146, cell-free background 0.041
[10] = arabinose induction (level): High, raw OD600 reference: median of DMSO wells 0.331, cell-free background 0.041
[11] = arabinose induction (level): Low, raw OD600 reference: median of DMSO wells 0.417, cell-free background 0.041
[12] = arabinose induction (level): High, raw OD600 reference: median of DMSO wells […], cell-free background 0.041
[13] = arabinose induction (level): Low, raw OD600 reference: median of DMSO wells 0.227, cell-free background 0.041
[14] = arabinose 100 nM, raw OD600 reference: median of DMSO wells 0.413, cell-free background 0.052
[15] = arabinose 10000000 nM, raw OD600 reference: median of DMSO wells […], cell-free background 0.052

Structure (SMILES)	growth [1]	growth (E. coli TESEC Mtb Alr [2]; [5])	growth (E. coli TESEC Mtb Alr [2]; [6])	growth (E. coli TESEC Mtb Alr [2]; [7])	growth (E. coli TESEC Mtb Alr [2]; [8])	growth (E. coli TESEC Mtb Alr [2]; [9])	growth (E. coli TESEC Mtb Asd; [10])	growth (E. coli TESEC Mtb Asd; [11])	growth (E. coli TESEC Mtb DapB; [12])	growth (E. coli TESEC Mtb DapB; [13])	growth [3]	growth (E. coli TESEC Mtb Alr [4]; [14])	growth (E. coli TESEC Mtb Alr [4]; [15])
N=C(N)NC(=O)c1nc(Cl)c(N)nc1N [Amiloride hydrochloride dihydrate]	0.236 ± 0.012	0.291 ± 0.021	0.257 ± 0.003	0.255 ± 0.016	0.181 ± 0.0048	0.15 ± 0.0063	0.387 ± 0.036	0.428 ± 0.033	0.203 ± 0.0053	0.278 ± 0.035	0.497 ± 0.071	0.407 ± 0.014	0.392 ± 0.015
C[n+]1ccccc1/C=N/O [Pralidoxime chloride]	0.253 ± 0.0089	0.318 ± 0.018	0.256 ± 0.013	0.202 ± 0.015	0.177 ± 0.0021	0.156 ± 0.007	0.476 ± 0.013	0.455 ± 0.046	0.223 ± 0.011	0.284 ± 0.0069	0.605 ± 0.018	0.407 ± 0.018	0.323 ± 0.015
C=CCN1CCCC1CNC(=O)c1cc2nn[nH]c2cc1OC (centres undefined) [Alizapride HCl]	0.234 ± 0.0057	0.277 ± 0.0082	0.271 ± 0.01	0.218 ± 0.025	0.191 ± 0.0082	0.143 ± 0.0052	0.299 ± 0.032	0.373 ± 0.05	0.217 ± 0.022	0.201 ± 0.017	0.536 ± 0.045	0.406 ± 0.011	0.336 ± 0.011
COc1cccc2c1C(=O)c1c(O)c3c(c(O)c1C2=O)C[C@@](O)(C(=O)CO)C[C@@H]3O[C@H]1C[C@H](N)[C@@H](O)[C@H](C)O1 [Epirubicin hydrochloride]	0.04433 ± 0.00032	0.0453 ± 0.0011	0.04623 ± 0.00032	0.0469 ± 0.0005	0.0457 ± 0.00068	0.0453 ± 0.0005	0.068 ± 0.0071	0.0576 ± 0.0035	0.0567 ± 0.0034	0.0562 ± 0.0015	0.0592 ± 0.0032	0.0587 ± 0.0013	0.0582 ± 0.00053
Nc1ccccc1S(N)(=O)=O [2-Aminobenzenesulfonamide]	0.239 ± 0.0094	0.296 ± 0.019	0.255 ± 0.0044	0.198 ± 0.0049	0.187 ± 0.0032	0.137 ± 0.004	0.399 ± 0.029	0.49 ± 0.028	0.2 ± 0.019	0.202 ± 0.019	0.566 ± 0.029	0.416 ± 0.013	0.343 ± 0.0096
NC(=O)c1ncn([C@@H]2O[C@H](CO)[C@@H](O)[C@H]2O)n1 [Ribavirin]	0.17 ± 0.02	0.0986 ± 0.0022	0.0798 ± 0.0011	0.117 ± 0.0028	0.0816 ± 0.0003	0.106 ± 0.0017	0.404 ± 0.036	0.426 ± 0.071	0.196 ± 0.021	0.203 ± 0.025	0.54 ± 0.043	0.415 ± 0.046	0.24 ± 0.021
CC[C@@]1(O)C(=O)OCc2c1cc1n(c2=O)Cc2cc3c(CN(C)C)c(O)ccc3nc2-1 [Topotecan]	0.235 ± 0.0064	0.271 ± 0.01	0.271 ± 0.0034	0.345 ± 0.039	0.127 ± 0.0043	0.183 ± 0.015	0.214 ± 0.029	0.317 ± 0.044	0.202 ± 0.067	0.178 ± 0.014	0.483 ± 0.024	0.393 ± 0.0043	0.269 ± 0.0042
CC(=O)O[C@]1(C(C)=O)CC[C@H]2[C@@H]3C=C(Cl)C4=CC(=O)CC[C@]4(C)[C@H]3CC[C@@]21C [Chlormadinone acetate]	0.15 ± 0.0069	0.156 ± 0.0078	0.0802 ± 0.014	0.148 ± 0.0022	0.0653 ± 0.0047	0.11 ± 0.0088	0.12 ± 0.0098	0.0867 ± 0.0071	0.0988 ± 0.0082	0.109 ± 0.029	0.442 ± 0.0057	0.3733 ± 0.0037	0.203 ± 0.03
CC(=O)NCCCS(=O)(=O)O [Acamprosate calcium]	0.233 ± 0.004	0.2868 ± 0.0017	0.242 ± 0.0043	0.202 ± 0.026	0.1706 ± 0.0011	0.142 ± 0.0039	0.259 ± 0.079	0.309 ± 0.033	0.212 ± 0.031	0.229 ± 0.028	0.472 ± 0.035	0.409 ± 0.01	0.35 ± 0.025
N[C@@H]1CCCCN(c2c(F)cc3c(=O)c(C(=O)O)cn(C4CC4)c3c2Cl)C1 [Besifloxacin hydrochloride]	0.04153 ± 0.00035	0.0427 ± 0.002	0.0401 ± 0.00026	0.0447 ± 0.0037	0.0402 ± 0.00095	0.0414 ± 0.0011	0.0501 ± 0.0019	0.0463 ± 0.00069	0.0491 ± 0.0014	0.0491 ± 0.001	0.0537 ± 0.00057	0.05447 ± 0.00045	0.053 ± 0.0011
CCOC(=O)C1=C(C)NC(C)=C(C(=O)OCC)C1c1ccccc1/C=C/C(=O)OC(C)(C)C [Lacidipine]	0.2596 ± 0.0023	0.308 ± 0.013	0.247 ± 0.0068	0.201 ± 0.017	0.119 ± 0.0029	0.156 ± 0.0078	0.299 ± 0.12	0.346 ± 0.043	0.157 ± 0.0032	0.182 ± 0.0034	0.521 ± 0.056	0.429 ± 0.017	0.322 ± 0.023
CCCCCCC[N+](CC)(CC)CCCCc1ccc(Cl)cc1 [Clofilium tosylate]	0.03993 ± 0.00025	0.03923 ± 5.8e-05	0.039 ± 0.00017	0.03977 ± 0.00021	0.03863 ± 0.00025	0.0398 ± 0.00026	0.0468 ± 0.00026	0.0474 ± 0.00051	0.0462 ± 0.00046	0.0478 ± 0.0034	0.0487 ± 0.00091	0.0551 ± 0.0018	0.05213 ± 0.0004
CC(C)(C)NC(=O)[C@H]1CC[C@H]2[C@@H]3CC[C@H]4NC(=O)C=C[C@]4(C)[C@H]3CC[C@]12C [Finasteride]	0.121 ± 0.003	0.201 ± 0.015	0.201 ± 0.0065	0.133 ± 0.0022	0.0954 ± 0.00085	0.144 ± 0.0043	0.308 ± 0.064	0.268 ± 0.064	0.183 ± 0.0049	0.228 ± 0.006	0.351 ± 0.011	0.366 ± 0.022	0.182 ± 0.03
